# Screens from PubChem BioAssay.
# This is a sample that favours compounds with a hit; in the whole collection about 3.7% have one here.
# BoNT-A LC inh2: BoNT/A light chain protease inhibitors, primary screen, biochemical, flow cytometry, MLPCN library. Botulinum neurotoxin type A light chain protease (Clostridium botulinum A str. ATCC 3502). multiplex microsphere protease substrate cleavage. inhibition, % at 10 µM. 0.17% of 360,000 active. AID 588499, 2011
# BoNT-F LC inh: BoNT/F light chain protease inhibitors, primary screen, biochemical, flow cytometry, MLPCN library; Botulinum neurotoxin type F light chain protease (Clostridium botulinum); Multiplex microsphere protease cleavage assay; inhibition, % at 10 µM; 0.22% of 360,000 active; AID 588497, 2011; in the data active = inhibition above about 35%, passing the limit was not always enough; inconclusive = no clear call, values can overlap the other calls
# MazF activator: activators of E. coli MazEF toxin-antitoxin RNase, primary screen, biochemical, fluorescence, uHTS; Endoribonuclease toxin MazF (Escherichia coli (strain K12)), P0AE70; activation, % at 20 µM; 0.32% of 350,000 active; FAM/BHQ RNA-DNA oligo cleavage fluorescence, 5 h; in the data active = activation above about 50%
# Target sequence (P0AE70 whole entry, looked up): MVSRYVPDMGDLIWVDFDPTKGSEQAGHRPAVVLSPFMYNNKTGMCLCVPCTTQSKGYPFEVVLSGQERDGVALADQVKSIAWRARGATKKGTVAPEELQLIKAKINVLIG
# Anthrax LF inh2: Bacillus anthracis LF protease inhibitors, primary screen, biochemical, multiplex microsphere, MLPCN library; Lethal factor (Bacillus anthracis), P15917; multiplex microsphere protease cleavage assay; inhibition, % at 10 µM; 0.12% of 360,000 active; AID 588501, 2011
# Bead autofluor: counter-screen for toxin protease inhibitors: compound fluorescence; fluorescence intensity (no concentration beside the values); 3.1% of 360,000 active; compound autofluorescence counterscreen, microsphere flow cytometry; stronger effect = higher value; in the data active = fluorescence intensity above about 16000; inconclusive = no clear call, values can overlap the other calls
# Numbers stand for hits; – = inactive; ? = inconclusive; · = no result given; + = active, no number. Cut-off read from the data, not from the text of the source, unless noted: active = inhibition above about 30%; inconclusive = no clear call, values can overlap the other calls; inactive = below that.
SMILES,BoNT-A LC inh2,BoNT-F LC inh,MazF activator,Anthrax LF inh2,Bead autofluor
N#Cc1ccccc1COC(=O)CCC(=O)c1cccs1,–,–,–,–,–
CC1CCCC(C)N1CCNC(=O)Nc1ccc(Cl)cc1 (stereo unspecified),–,–,–,–,22625
CC[C@]12c3[nH]c4cc(-c5ccco5)ccc4c3CCN1C(=O)[C@@H](CC(=O)NCC13CC4CC(CC(C4)C1)C3)C[C@@H]2C(=O)N1CCN(C(=O)c2ccco2)CC1,–,–,–,–,–
CC(C)Cn1c(NCCO)nc2ccccc21,–,–,–,–,19740
CCOC(=O)N1CCN(C(=O)COc2ccc(Br)cc2Cl)CC1,?,–,–,–,20543
O=C(CCl)NCc1c(Cl)cccc1-n1cccc1,–,–,–,–,22575
CCOc1ccccc1CNCC1CCCO1 (stereo unspecified),–,–,–,–,–
CN1CCN(C(=O)N(c2ccccc2)c2ccccc2)CC1,–,?,–,–,–
Cn1c(=O)c(-c2ccccc2N)nc2ccccc21,–,–,–,–,20647
COc1cccc(-n2c(=O)c3c(C)c(C(=O)N(C)C)sc3n(CC(=O)NCC3CCCO3)c2=O)c1 (stereo unspecified),–,–,–,–,–
CN1CCN(C2=C(Cl)C(=O)C(c3cnc(N4CCCCC4)s3)=C(Cl)C2=O)CC1,–,–,–,–,19751
COC(=O)/C=C1\NCCSC1=O,–,–,–,–,17208
Cc1cc2cc(CNC(=S)Nc3ccc(OC(F)(F)F)cc3)ccc2n1C,59.5,–,–,–,–
COc1ccc(CCNC(=O)c2cc(CC(C)C)on2)cc1OC,–,–,–,–,–
CCOc1ccc(C(=O)/C=C/c2cn(CN3CCN(C)CC3)c3ccccc23)cc1,–,–,–,–,–
CCN(CC)S(=O)(=O)c1ccc(NC(=O)COC(=O)CN2C(=O)c3ccccc3C2=O)cc1,–,–,–,–,22134
O=C(CN1C(=O)c2ccccc2S1(=O)=O)NCCc1ccc(F)cc1,–,–,–,–,–
O=C(CN1C(=O)COc2ccccc21)N1CCCc2ccccc21,–,–,–,–,22767
COc1ccc(Nc2nc(N)nc(CSc3nncn3C)n2)cc1,–,–,–,–,16635
Cc1nonc1NC(=O)CSc1nc2ccccc2o1,–,–,–,–,–
COc1ccc(NC(C)C(=O)Nc2ccc(C#N)cc2)cc1Cl (stereo unspecified),?,–,–,–,22894
O=C(NCCCN1CCOCC1)c1ccc(Br)s1,–,–,–,–,–
CN(C(=O)COC(=O)c1cc(S(=O)(=O)N2CCOCC2)ccc1F)C1CCS(=O)(=O)C1 (stereo unspecified),–,–,–,–,–
COC(=O)c1ccc2c(c1)NC(=O)C(N1CCCC1)S2 (stereo unspecified),–,–,–,–,19419
Fc1ccc(-c2nnc3sc(C4COc5ccccc5O4)nn23)cc1 (stereo unspecified),–,–,–,–,–
SMILES,BoNT-A LC inh2,BoNT-F LC inh,MazF activator,Anthrax LF inh2,Bead autofluor
O=C(NC1(C(F)(F)F)C(=O)Nc2c1c(=O)[nH]c(=O)n2Cc1ccccc1)c1ccco1 (stereo unspecified),–,–,–,–,22776
CCSc1nc2sc3c(c2c(=O)n1-c1ccccc1C)CCN(C)C3,–,–,–,–,–
COc1ccc(CN2CCN(CCc3ccccc3)C(CCO)C2)c(O)c1 (stereo unspecified),–,–,–,–,–
COc1ccccc1NC(=O)C1=C(C)Nc2nnnn2C1c1cc(Br)ccc1OC (stereo unspecified),–,–,–,–,23731
CC(CNC(=O)C1CCCCC1C(=O)O)c1ccccc1 (stereo unspecified),–,–,–,–,22629
O=C(C1=COCCO1)N(Cc1nnc(-c2ccccc2Cl)o1)C1CC1,–,–,–,–,–
CCC(=O)N1CCc2nc(-c3ccccc3)sc2C1,–,–,–,–,–
c1ccn(-c2ccc(-c3ccn[nH]3)cc2)c1,–,–,+,–,–
O=C(Nc1ccccc1C(F)(F)F)N1CCCCCC1,–,–,–,–,–
CCCNC(=O)/C(C#N)=C1\N=C(NC(=O)c2ccco2)c2ccccc21,–,–,90.0,–,–
O=C(OCC(=O)N1CCN(C(=O)c2ccco2)CC1)c1cc(-c2ccccc2)nc2ccccc12,–,–,–,–,?
O=C(NCc1ccccc1)c1noc2c1CCCCC2,–,–,–,–,16329
C1CN(c2nc3nonc3nc2N2C[C@H]3CC[C@H]2C3)CCS1,–,–,–,–,–
O=C(CSc1cccc(C(F)(F)F)c1)Nc1ccc(Cl)cc1Cl,?,–,–,–,19968
O=C(NCc1ccccn1)Nc1ccc2c(c1)OCO2,–,–,–,–,17706
COc1cc(OC)cc(C(=O)NC(C(=O)N2CCc3ccccc3C2)C(C)C)c1 (stereo unspecified),–,–,–,–,–
C[C@H](NC(=O)c1ccc(C(C)(C)C)cc1)C(=O)N1CCOCC1,–,–,–,–,–
N#CC(C(=O)NCc1ccccc1)c1nc2ccccc2nc1N1CCCC1 (stereo unspecified),–,–,+,–,–
CCNC(=O)C1(C)CCCN1C(=O)c1cc(OC)c(OC)c(OC)c1 (stereo unspecified),–,–,·,–,–
Cc1cccc(C)c1NC(=O)CSc1nnc(Cn2nnc(-c3ccccc3)n2)n1-c1ccccc1,?,–,–,–,19692
O=S(=O)(Nc1ccc(N2CCOCC2)cc1)c1c(F)cc(F)cc1Br,–,–,–,–,–
Cc1ccc2nc(NCCO)nc(-c3ccccc3)c2c1,–,–,–,–,23056
CCN=C1SC(CC(=O)NC2CCCCC2)C(=O)N1CC (stereo unspecified),?,–,–,–,20571
O=C(NC1CCCCC1)C(c1ccc(O)cc1)N(CC1CCCO1)C(=O)C1COc2ccccc2O1 (stereo unspecified),–,–,–,–,20282
Cc1ccc(-c2nc3ccccc3nc2-c2ccccc2)cc1,–,–,–,–,–
SMILES,BoNT-A LC inh2,BoNT-F LC inh,MazF activator,Anthrax LF inh2,Bead autofluor
COc1cc(-c2c(C#N)c(N)nc3[nH]c(=S)[nH]c(=O)c23)ccc1O,–,–,–,–,–
COc1ccc(C(=O)NC2CCCc3ccccc32)cc1S(=O)(=O)N1CCOCC1 (stereo unspecified),–,–,–,–,–
c1ccc(-c2oc3ncnc(NCCCN4CCOCC4)c3c2-c2ccccc2)cc1,–,–,–,–,26085
Cn1cc(Cc2ccc(C(=O)N3CCN(Cc4ccccc4)CC3)cn2)c2ccccc21,–,–,·,–,–
CCNC(=O)c1ccccc1SCC(=O)Nc1ccc(F)cc1,–,–,–,–,–
c1ccc(CN2CCc3[nH]c4ccccc4c3C2)cc1,–,–,–,–,–
CCOc1cc(NC(=S)Nc2ccccc2)c(OCC)cc1NC(=O)c1ccc(OC)cc1,–,–,–,–,18966
C=CCNC(=S)/N=c1/ccccn1CCC,–,–,–,–,–
COC(=O)C1=C(c2cc3ccccc3o2)C[C@@H]2CC[C@H]1N2C,–,–,–,–,–
COc1cc(NC(=O)C2CCCO2)c(C(=O)O)cc1OC (stereo unspecified),–,–,–,–,21130
